PubChem BioAssay (EPA / NIEHS)
Inconclusive results are not listed. Active and inactive are the calls of the source. The calls were made as follows, unless noted: active = hit-call score of the fitted dose curve at least 0.9, where 1 is the maximum; inactive = score below 0.9.

Columns and labels:
[1] = biological target: Myc proto-oncogene protein (Homo sapiens) (UniProt P01106); experiment: ATG_Myc_CIS: Attagene CIS-FACTORIAL HepG2 Assay for human Myelocytomatosis (Myc) Proto-Oncogene Transcription Factor (AID 2282990); conditions: HepG2, Attagene cis-reporter transcription factor activity; actives raise or lower the signal
Myc proto-oncogene protein (Homo sapiens), sequence (P01106 whole entry, looked up, the tested form may be a part): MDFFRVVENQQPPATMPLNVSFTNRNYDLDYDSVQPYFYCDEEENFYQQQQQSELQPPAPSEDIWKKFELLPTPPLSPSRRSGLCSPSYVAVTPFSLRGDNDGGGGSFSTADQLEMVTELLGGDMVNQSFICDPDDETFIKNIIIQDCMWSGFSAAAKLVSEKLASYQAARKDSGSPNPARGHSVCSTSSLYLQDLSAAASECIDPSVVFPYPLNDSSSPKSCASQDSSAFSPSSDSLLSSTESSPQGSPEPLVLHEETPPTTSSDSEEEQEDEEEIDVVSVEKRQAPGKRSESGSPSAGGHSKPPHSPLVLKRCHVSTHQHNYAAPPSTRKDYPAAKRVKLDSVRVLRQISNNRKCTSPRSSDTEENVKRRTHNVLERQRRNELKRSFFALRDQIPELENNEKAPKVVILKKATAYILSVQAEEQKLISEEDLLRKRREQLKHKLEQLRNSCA
Procedure, shortened: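 After 24 h chemical treatment of HepG2 cells carrying multiplexed cis-regulated reporter constructs, reporter transcripts quantified by RT-PCR and capillary electrophoresis of fluorescent fragments. Gain or loss fitted against DMSO baseline.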

[2] = ATG_NF_kB_CIS: Attagene CIS-FACTORIAL HepG2 Assay for human Nuclear Factor Kappa B (NF-kB) (AID 2282991); conditions: HepG2 Attagene cis-factorial NF-kB reporter mRNA; actives raise or lower the signal
Procedure, shortened: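 Fluorescence of labelled RT-PCR products separated by capillary electrophoresis gives reporter mRNA levels from transfected HepG2 cells exposed 24 h; values are fitted in both directions relative to DMSO.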

[3] = ATG_NRF2_ARE_CIS: Attagene CIS-FACTORIAL HepG2 Assay for human Nuclear Factor Erythroid 2 Related Factor 2 (NFR2) response to Antioxidant Response Elements (ARE) (AID 2282992); conditions: HepG2 Attagene ARE/NRF2 reporter, transcription factor activity; actives raise or lower the signal
Procedure, shortened: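 HepG2 cells transiently transfected with multiplexed cis-regulated reporter transcription units measure endogenous transcription factor activity. Reporter mRNA at 24 h is quantified by RT-PCR, fluorescent labelling and capillary electrophoresis, with bidirectional fitting relative to DMSO.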

[4] = ATG_Oct_MLP_CIS: Attagene CIS-FACTORIAL HepG2 Assay for human Octamer-Binding Transcription Factor (Oct) (AID 2282993); conditions: HepG2 Attagene cis-factorial Oct reporter, mRNA; actives raise or lower the signal
Procedure, shortened: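 Readout is reporter transcript level from RT-PCR with fluorescent primer extension and capillary electrophoresis, fitted in both directions against DMSO. Transfected HepG2 reporter units report endogenous factor activity after 24 h dosing.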

[5] = biological target: Cellular tumor antigen p53 (Homo sapiens) (UniProt P04637); experiment: ATG_p53_CIS: Attagene CIS-FACTORIAL HepG2 Assay for human p53 Transcription Factor (AID 2282994); conditions: HepG2 p53 cis-element reporter, Attagene mRNA; actives raise or lower the signal
Cellular tumor antigen p53 (Homo sapiens), sequence (P04637 whole entry, looked up): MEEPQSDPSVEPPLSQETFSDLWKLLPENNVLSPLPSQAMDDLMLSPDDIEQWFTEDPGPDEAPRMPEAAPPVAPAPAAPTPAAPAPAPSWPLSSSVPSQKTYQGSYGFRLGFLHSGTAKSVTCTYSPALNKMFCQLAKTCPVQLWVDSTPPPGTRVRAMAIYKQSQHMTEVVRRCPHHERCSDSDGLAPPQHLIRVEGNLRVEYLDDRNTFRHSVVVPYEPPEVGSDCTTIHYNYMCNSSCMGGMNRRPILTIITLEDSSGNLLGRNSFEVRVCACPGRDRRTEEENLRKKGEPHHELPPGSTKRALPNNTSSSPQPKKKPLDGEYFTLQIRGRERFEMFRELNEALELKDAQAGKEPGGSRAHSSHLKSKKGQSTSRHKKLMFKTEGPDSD
Procedure, shortened: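 HepG2 cells transiently transfected with multiplexed cis-regulated reporter transcription units read endogenous TF activity. After 24 h compound exposure, reporter mRNA was quantified by RT-PCR, fluorescent labelling, HpaI digestion and capillary electrophoresis; bidirectional fits versus DMSO baseline.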

[6] = biological target: human Peroxisome Proliferator-activated Receptor alpha (PPARa), PPARA (gene 5465) (UniProt Q07869); experiment: ATG_PPARa_TRANS: Attagene TRANS-FACTORIAL HepG2 Assay for human Peroxisome Proliferator-activated Receptor alpha (PPARa) (AID 2283001; active = hit-call score of the fitted dose curve at least 0.9, where 1 is the maximum;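 as to AC50: potency for gain of reporter signal over DMSO so agonist or activator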)
human Peroxisome Proliferator-activated Receptor alpha (PPARa), PPARA (gene 5465), sequence (Q07869 whole entry, looked up, the tested form may be a part): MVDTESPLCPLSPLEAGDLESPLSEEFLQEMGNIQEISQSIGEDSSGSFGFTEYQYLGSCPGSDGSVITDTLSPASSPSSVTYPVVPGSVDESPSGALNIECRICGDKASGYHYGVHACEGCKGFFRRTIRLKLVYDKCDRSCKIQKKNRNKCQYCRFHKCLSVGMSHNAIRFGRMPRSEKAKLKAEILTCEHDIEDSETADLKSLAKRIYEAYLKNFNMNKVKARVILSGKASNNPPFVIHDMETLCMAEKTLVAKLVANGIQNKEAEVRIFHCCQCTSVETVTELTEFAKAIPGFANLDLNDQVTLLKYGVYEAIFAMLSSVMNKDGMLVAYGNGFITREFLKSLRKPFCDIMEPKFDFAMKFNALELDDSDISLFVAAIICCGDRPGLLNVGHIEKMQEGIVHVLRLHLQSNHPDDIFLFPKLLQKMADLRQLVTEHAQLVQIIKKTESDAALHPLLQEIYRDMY
Procedure, shortened: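 Reporter transcripts from GAL4-UAS units in transfected HepG2 were quantified 24 h after dosing. Detection used reverse transcription, PCR, fluorescent primer extension and capillary electrophoresis, with DMSO as baseline.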

[7] = biological target: human Peroxisome Proliferator-activated Receptor delta (PPARd), PPARD (gene 5467) (UniProt Q03181); experiment: ATG_PPARd_TRANS: Attagene TRANS-FACTORIAL HepG2 Assay for human Peroxisome Proliferator-activated Receptor delta (PPARd) (AID 2283002; active = hit-call score of the fitted dose curve at least 0.9, where 1 is the maximum)
human Peroxisome Proliferator-activated Receptor delta (PPARd), PPARD (gene 5467), sequence (Q03181 whole entry, looked up, the tested form may be a part): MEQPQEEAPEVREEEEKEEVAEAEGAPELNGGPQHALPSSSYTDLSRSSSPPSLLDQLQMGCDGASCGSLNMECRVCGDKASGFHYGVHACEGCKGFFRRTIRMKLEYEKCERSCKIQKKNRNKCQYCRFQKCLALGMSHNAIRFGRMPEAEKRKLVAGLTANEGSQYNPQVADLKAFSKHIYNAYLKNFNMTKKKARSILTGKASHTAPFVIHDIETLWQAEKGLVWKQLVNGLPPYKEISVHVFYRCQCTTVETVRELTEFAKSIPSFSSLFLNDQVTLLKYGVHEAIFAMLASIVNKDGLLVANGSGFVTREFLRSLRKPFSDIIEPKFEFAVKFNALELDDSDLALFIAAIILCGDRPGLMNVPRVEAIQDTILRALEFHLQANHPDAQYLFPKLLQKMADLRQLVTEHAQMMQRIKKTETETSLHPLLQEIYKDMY
Procedure, shortened: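 Read-out is induced reporter mRNA, quantified by RT-PCR with fluorescent labelling and capillary electrophoresis after 24 h dosing. Cells are HepG2 transiently carrying multiple GAL4-UAS reporter units driven by exogenous NR-GAL4 chimeras; DMSO serves as baseline.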

[8] = biological target: Peroxisome proliferator-activated receptor gamma (Homo sapiens) (UniProt P37231); experiment: ATG_PPARg_TRANS: Attagene TRANS-FACTORIAL HepG2 Assay for human Peroxisome Proliferator-activated Receptor-gamma (PPARg) (AID 2283007; active = hit-call score of the fitted dose curve at least 0.9, where 1 is the maximum)
Peroxisome proliferator-activated receptor gamma (Homo sapiens), sequence (P37231 whole entry, looked up): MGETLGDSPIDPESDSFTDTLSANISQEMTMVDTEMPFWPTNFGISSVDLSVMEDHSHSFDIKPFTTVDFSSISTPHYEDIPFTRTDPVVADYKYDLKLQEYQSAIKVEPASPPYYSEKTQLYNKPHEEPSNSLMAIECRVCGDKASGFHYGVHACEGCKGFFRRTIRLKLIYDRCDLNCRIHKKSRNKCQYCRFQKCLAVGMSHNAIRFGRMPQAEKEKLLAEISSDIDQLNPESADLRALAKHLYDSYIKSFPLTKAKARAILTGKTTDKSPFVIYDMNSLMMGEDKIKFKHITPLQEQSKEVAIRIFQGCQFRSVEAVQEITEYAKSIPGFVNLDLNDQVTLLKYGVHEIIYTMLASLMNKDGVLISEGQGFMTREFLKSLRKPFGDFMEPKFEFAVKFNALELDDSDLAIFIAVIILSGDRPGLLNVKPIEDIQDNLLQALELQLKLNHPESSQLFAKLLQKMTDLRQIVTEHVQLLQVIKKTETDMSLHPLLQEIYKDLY
Procedure, shortened: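 Twenty-four hours after chemical dosing of transiently transfected HepG2 cells, isolated RNA was converted to cDNA, reporter sequences amplified and 6-FAM-labelled, then HpaI-digested and analysed by capillary electrophoresis. Signal increase against DMSO was fitted.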

[9] = biological target: Nuclear receptor subfamily 1 group I member 2 (Homo sapiens) (UniProt O75469); experiment: ATG_PXR_TRANS: Attagene TRANS-FACTORIAL HepG2 Assay for human Pregnane X Receptor (PXR) (AID 2283008; active = hit-call score of the fitted dose curve at least 0.9, where 1 is the maximum)
Nuclear receptor subfamily 1 group I member 2 (Homo sapiens), sequence (O75469 whole entry, looked up, the tested form may be a part): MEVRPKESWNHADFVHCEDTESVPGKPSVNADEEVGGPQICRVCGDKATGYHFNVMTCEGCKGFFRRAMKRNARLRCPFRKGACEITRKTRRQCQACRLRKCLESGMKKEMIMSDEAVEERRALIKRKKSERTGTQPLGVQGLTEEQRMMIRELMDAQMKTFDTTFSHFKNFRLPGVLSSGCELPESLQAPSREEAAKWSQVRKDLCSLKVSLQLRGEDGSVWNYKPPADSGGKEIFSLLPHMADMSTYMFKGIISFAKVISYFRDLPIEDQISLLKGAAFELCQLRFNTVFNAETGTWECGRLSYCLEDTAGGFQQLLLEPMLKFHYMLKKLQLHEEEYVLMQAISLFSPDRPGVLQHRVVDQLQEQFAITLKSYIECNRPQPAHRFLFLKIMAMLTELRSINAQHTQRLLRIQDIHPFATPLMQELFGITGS
Procedure, shortened: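 HepG2 cells transiently transfected with multiple reporter units, here a PXR-GAL4 chimera driving a GAL4-UAS reporter; 24 h compound exposure. Reporter mRNA measured by RT-PCR, FAM labelling and capillary electrophoresis; gain of signal fitted against DMSO baseline.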

[10] = biological target: human Retinoic Acid Receptor beta (RARb), RARB (gene 5915) (UniProt P10826); experiment: ATG_RARb_TRANS: Attagene TRANS-FACTORIAL HepG2 Assay for human Retinoic Acid Receptor beta (AID 2283004; active = hit-call score of the fitted dose curve at least 0.9, where 1 is the maximum)
human Retinoic Acid Receptor beta (RARb), RARB (gene 5915), sequence (P10826 whole entry, looked up, the tested form may be a part): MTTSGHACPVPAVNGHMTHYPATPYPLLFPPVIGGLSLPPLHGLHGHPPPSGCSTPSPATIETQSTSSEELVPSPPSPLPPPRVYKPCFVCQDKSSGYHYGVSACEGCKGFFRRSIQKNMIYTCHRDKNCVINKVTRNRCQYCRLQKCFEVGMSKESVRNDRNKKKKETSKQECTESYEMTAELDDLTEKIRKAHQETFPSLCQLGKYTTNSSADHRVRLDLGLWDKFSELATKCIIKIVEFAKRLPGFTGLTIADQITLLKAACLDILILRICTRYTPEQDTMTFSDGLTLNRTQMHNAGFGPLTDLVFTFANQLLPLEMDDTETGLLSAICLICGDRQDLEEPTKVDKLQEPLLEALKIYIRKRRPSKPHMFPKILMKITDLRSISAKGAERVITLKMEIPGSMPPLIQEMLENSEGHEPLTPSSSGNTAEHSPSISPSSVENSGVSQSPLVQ
Procedure, shortened: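 HepG2, transient MRTU transfection, NR–Gal4 chimera, 24 h treatment; RT-PCR plus CE fluorescence detection of reporter mRNA; gain of signal vs DMSO.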

[11] = biological target: Retinoic acid receptor alpha (Homo sapiens) (UniProt P10276); experiment: ATG_RARa_TRANS: Attagene TRANS-FACTORIAL HepG2 Assay for human Retinoic Acid Receptor alpha (RARa) (AID 2283005; active = hit-call score of the fitted dose curve at least 0.9, where 1 is the maximum)
Retinoic acid receptor alpha (Homo sapiens), sequence (P10276 whole entry, looked up, the tested form may be a part): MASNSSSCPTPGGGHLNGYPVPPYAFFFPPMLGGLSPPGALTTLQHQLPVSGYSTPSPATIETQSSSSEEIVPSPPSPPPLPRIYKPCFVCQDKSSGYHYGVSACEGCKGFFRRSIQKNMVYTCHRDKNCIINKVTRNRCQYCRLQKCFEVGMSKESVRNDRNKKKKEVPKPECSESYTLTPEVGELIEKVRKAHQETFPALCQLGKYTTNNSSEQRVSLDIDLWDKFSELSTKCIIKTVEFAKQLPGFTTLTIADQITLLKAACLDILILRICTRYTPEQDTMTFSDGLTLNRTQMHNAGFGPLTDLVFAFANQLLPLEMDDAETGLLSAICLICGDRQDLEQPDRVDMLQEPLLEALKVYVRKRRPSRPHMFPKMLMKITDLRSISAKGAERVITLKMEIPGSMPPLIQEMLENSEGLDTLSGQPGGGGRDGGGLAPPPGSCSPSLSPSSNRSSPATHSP
Procedure, shortened: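 Reporter transcripts, measured by RT-PCR with fluorescent labeling and capillary electrophoresis after 24 h dosing, reflect activity of an exogenous human RARa–GAL4 fusion in transiently transfected HepG2. Fitted for increase relative to DMSO.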

[12] = biological target: human Retinoic Acid Receptor gamma (RARg), RARG (gene 5916) (UniProt P13631); experiment: ATG_RARg_TRANS: Attagene TRANS-FACTORIAL HepG2 Assay for human Retinoic Acid Receptor gamma (RARg) (AID 2283009; active = hit-call score of the fitted dose curve at least 0.9, where 1 is the maximum)
human Retinoic Acid Receptor gamma (RARg), RARG (gene 5916), sequence (P13631 whole entry, looked up, the tested form may be a part): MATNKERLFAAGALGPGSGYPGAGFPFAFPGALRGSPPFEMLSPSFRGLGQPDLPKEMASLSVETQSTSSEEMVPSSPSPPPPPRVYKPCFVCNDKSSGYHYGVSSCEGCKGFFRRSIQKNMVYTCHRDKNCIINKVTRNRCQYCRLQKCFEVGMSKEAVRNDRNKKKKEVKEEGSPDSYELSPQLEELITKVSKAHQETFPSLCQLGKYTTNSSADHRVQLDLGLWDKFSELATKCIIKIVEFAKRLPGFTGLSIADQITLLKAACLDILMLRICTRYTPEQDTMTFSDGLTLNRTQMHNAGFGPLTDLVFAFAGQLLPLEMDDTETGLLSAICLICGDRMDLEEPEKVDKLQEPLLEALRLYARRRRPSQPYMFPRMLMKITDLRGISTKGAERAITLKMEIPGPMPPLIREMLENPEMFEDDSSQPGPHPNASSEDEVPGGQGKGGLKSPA
Procedure, shortened: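 HepG2, RARg-GAL4 TRANS system, 24 h exposure; reporter mRNA by RT-PCR + CE fluorescence; increase over DMSO.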

[13] = BSK_3C_TissueFactor: BioMAP Diversity Plus: 3C Assay for Tissue Factor Biomarker Activity (AID 2282997); conditions: BioMAP 3C HUVEC, tissue factor biomarker readout; actives raise or lower the signal
Procedure, shortened: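 Values derive from bidirectional curve fitting against DMSO of Tissue Factor ELISA signals, taken 24 h after dosing primary human umbilical vein endothelial cells.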

[14] = BSK_3C_uPAR: BioMAP Diversity Plus: 3C Assay for Urokinase-type plasminogen activator receptor (uPAR) Biomarker Activity (AID 2282998); conditions: BioMAP 3C HUVEC, uPAR biomarker ELISA; actives raise or lower the signal
Procedure, shortened: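 Cell-surface uPAR on HUVEC (3C system) read by ELISA at 24 h post-treatment, with DMSO as baseline and fitting in both directions. Parallel cultures stained with SRB to flag overt cytotoxicity.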

[15] = BSK_3C_VCAM1: BioMAP Diversity Plus: 3C Assay for Vascular cell adhesion molecule 1 (VCAM1) Biomarker Activity (AID 2282999); conditions: BioMAP 3C HUVEC, VCAM1 ELISA, cytokine-stimulated; actives raise or lower the signal
Procedure, shortened: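 Endothelial cells from human umbilical vein are treated with test chemical. At 24 h, VCAM-1 is measured by ELISA, and responses in either direction are fitted relative to DMSO.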

[16] = BSK_4H_Eotaxin3: BioMAP Diversity Plus: 4H Assay for Eotaxin 3 Biomarker Activity (AID 2283000); conditions: primary human endothelial cells (HUVEC); actives raise or lower the signal
Procedure, shortened: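 Endothelial primary cells (human umbilical vein) exposed to compound for 24 h. ELISA detection of Eotaxin-3.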

[17] = read-out: Intercellular Adhesion Molecule 1 (ICAM1), ICAM1 (gene 3383); experiment: BSK_3C_ICAM1: BioMAP Diversity Plus: 3C Assay for Intercellular Adhesion Molecule 1 (ICAM1) Biomarker Activity (AID 2283003); conditions: primary human endothelial cells (HUVEC); actives raise or lower the signal
Procedure, shortened: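 Human vascular endothelial primary cells, 3C conditions, 24 h treatment. ICAM-1 by ELISA.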

[18] = BSK_3C_Proliferation: Cell Proliferation Assessment in the BioMAP Diversity Plus: 3C Assay (AID 2283006); conditions: primary human endothelial cells (HUVEC);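 as to AC50: potency may reflect either rise or fall in cell number versus DMSO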
Procedure, shortened: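 Proliferation of human vascular endothelial primary cells after 48 h dosing, quantified as SRB-stained protein at 560 nm relative to DMSO.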

[19] = biological target: human RAR-related Orphan Receptor beta (RORb), RORB (gene 6096) (UniProt Q92753); experiment: ATG_RORb_TRANS: Attagene TRANS-FACTORIAL HepG2 Assay for human RAR-related Orphan Receptor beta (RORb) (AID 2283010; active = hit-call score of the fitted dose curve at least 0.9, where 1 is the maximum)
human RAR-related Orphan Receptor beta (RORb), RORB (gene 6096), sequence (Q92753 whole entry, looked up, the tested form may be a part): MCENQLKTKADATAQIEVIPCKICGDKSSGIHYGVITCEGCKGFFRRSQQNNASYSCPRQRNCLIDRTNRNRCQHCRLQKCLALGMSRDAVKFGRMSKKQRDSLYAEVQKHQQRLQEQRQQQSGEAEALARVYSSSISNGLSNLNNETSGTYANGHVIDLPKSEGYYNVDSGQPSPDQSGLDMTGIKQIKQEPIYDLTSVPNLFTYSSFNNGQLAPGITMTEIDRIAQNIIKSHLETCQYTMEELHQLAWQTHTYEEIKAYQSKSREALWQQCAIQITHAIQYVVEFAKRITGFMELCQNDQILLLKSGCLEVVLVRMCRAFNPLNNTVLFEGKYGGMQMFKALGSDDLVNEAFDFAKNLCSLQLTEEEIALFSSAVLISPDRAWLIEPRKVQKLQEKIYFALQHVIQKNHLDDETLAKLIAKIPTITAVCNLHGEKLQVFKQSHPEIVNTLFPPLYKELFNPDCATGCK
Procedure, shortened: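 In this TRANS-format test, human HepG2 cells express chimeric NR-Gal4 fusion proteins driving GAL4-UAS reporters. After 24 h dosing, reporter transcripts are measured by fluorescent RT-PCR/capillary electrophoresis, with DMSO as negative control.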

[20] = biological target: human RAR-related Orphan Receptor gamma (RORg), RORC (gene 6097) (UniProt P51449); experiment: ATG_RORg_TRANS: Attagene TRANS-FACTORIAL HepG2 Assay for human RAR-related Orphan Receptor gamma (RORg) (AID 2283011; active = hit-call score of the fitted dose curve at least 0.9, where 1 is the maximum)
Procedure, shortened: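 Activity is scored as increase in GAL4-UAS reporter mRNA over DMSO, detected by fluorescent RT-PCR and capillary electrophoresis in HepG2 cells transiently expressing a RORg-Gal4 chimera, 24 h after dosing.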

Measured: AC50

Cc1cccc(Nc2ccccc2)c1
active: [3] 70.6 µM | [8] 85.4 µM
inactive: [1] | [2] | [4] | [5] | [6] | [7] | [9]

NCCNc1cccc2ccccc12
inactive: [2] | [3] | [7] | [10] | [11] | [9] | [12]
active: [1] 168 µM | [4] 176 µM | [5] 50.9 µM | [6] 150 µM | [8] 125 µM

NC(=S)NNC(N)=S
inactive: [1] | [2] | [3] | [4] | [5] | [6] | [7] | [10] | [11] | [8] | [9]

COc1ccc(OC)c(N=Nc2c(O)ccc3ccccc23)c1
active: [3] 0.493 µM | [14] 12.2 µM | [15] 20 µM | [16] 9.47 µM | [18] 12.6 µM | [9] 4.23 µM
not listed: [11] | [12]
inactive: all other assays above

CC1(C)C2=CCCC(C)(C)[C@]23CC[C@H]1C3
active: [3] 100 µM | [14] 36.4 µM | [16] 27.3 µM | [18] 31.7 µM | [9] 1.31 µM
not listed: [6] | [11] | [20]
inactive: all other assays above

CC(=O)c1c(C)c([N+](=O)[O-])c(C(C)(C)C)c([N+](=O)[O-])c1C
active: [9] 1.84 µM
not listed: [6] | [19] | [20]
inactive: all other assays above

CN(C)C(=O)Nc1ccc(Oc2ccc(Cl)cc2)cc1
active: [3] 61.4 µM | [14] 2.32 µM | [8] 17.4 µM | [9] 26.6 µM
not listed: [7] | [10] | [11] | [12] | [19] | [20]
inactive: all other assays above

Cc1cc(=O)oc2cc(N(C)C)ccc12
inactive: [1] | [2] | [3] | [5] | [6] | [7] | [8] | [9]
active: [4] 57.4 µM

C[C@@H]1CCN(C(=O)[C@H](CCCN=C(N)N)NS(=O)(=O)c2cccc3c2NC[C@H](C)C3)[C@@H](C(=O)O)C1
not listed: [6] | [7] | [9] | [11] | [19] | [20]
inactive: all other assays above
